DT40 TDP1 CPT – DT40-hTDP1 cell growth loss with CPT | 420,000 tested, 12% active | chicken DT40 Tdp1-/-;hTDP1 cells + 20 nM CPT, ATP luminescence, 48 h | Potency, µM (doses to about 46.2 µM), for the others: at the highest dose activity change, negative = growth inhibition, hits mostly inhibitors; also: nearly all actives have a fitted effect of over 55% in size
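Chicken DT40 Tdp1-/- cells stably complemented with human TDP1 were seeded at 400 cells/well in medium containing 20 nM camptothecin, exposed to pin-transferred compounds, and grown at 37 °C for at least 48 hr. Viability was read as ATP luminescence.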
TDP1 cell noCPT – qHTS for Inhibitors of human tyrosyl-DNA phosphodiesterase 1 (TDP1): qHTS in cells in absence of CPT. Potency, µM (titrated, usually from 46.2 µM), for the others: top-dose activity change, negative = growth inhibition, most hits filed as inhibitors. DT40 Tdp1-/- hTDP1 cells, no CPT, ATP luminescence, 48 h. 420,000 tested, 15% active. AID 686978, 2013; also: nearly all actives have a fitted effect of over 55% in size
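A cellular qHTS used chicken DT40 cells lacking endogenous Tdp1 but carrying stably transfected human TDP1. Compounds were applied without camptothecin, and cell growth kinetics were judged by ATP-dependent luminescence after ≥48 hr.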
RORgamma inh – inhibitors of mouse ROR gamma transcriptional activity. P51450. Drosophila S2 Gal4-RORgamma UAS-luciferase reporter, 20 h. Potency, µM (highest dose often 53.6 µM), inactives show at the top dose activity change, negative = inhibition, actives largely listed as inhibitors. 310,000 tested, 5.4% active. AID 2551; also: nearly all actives have a fitted effect of over 60% in size
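Stable Schneider cell line, Gal4 DNA-binding domain fused to ROR gamma, UAS-luciferase. Cmpd 1 hr RT → CuSO4 700 uM final → 20 hr RT → luciferase reagent 10 min → luminescence.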
TDP1 inh – TDP1 (human) enzyme inhibition | recombinant TDP1, AlphaScreen DNA substrate cleavage | 350,000 tested, 0.28% active | Potency, µM (doses to about 130 µM), for the others: at the top dose activity change, negative = inhibition, usual class: inhibitors; also: nearly all actives have a fitted effect of over 40% in size
Target sequence (Q9NUW8 whole entry, looked up): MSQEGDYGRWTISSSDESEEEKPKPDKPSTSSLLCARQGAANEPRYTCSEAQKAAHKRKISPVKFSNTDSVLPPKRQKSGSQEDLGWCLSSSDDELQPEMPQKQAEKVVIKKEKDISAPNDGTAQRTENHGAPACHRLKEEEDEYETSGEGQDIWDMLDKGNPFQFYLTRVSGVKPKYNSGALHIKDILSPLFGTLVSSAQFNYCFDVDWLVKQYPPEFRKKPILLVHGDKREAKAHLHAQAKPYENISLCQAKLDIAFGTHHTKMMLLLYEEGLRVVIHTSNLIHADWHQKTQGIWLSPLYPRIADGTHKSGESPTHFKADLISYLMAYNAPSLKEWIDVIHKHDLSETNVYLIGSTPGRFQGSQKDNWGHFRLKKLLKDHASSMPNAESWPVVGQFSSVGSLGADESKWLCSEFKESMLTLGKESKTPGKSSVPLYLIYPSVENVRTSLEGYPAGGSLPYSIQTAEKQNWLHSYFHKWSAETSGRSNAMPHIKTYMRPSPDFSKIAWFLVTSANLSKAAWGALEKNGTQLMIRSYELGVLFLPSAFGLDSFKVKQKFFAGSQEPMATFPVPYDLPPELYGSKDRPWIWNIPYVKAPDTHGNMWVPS
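Steps: enzyme plus compound, 15 min RT; add biotin/phosphotyrosine-FITC oligonucleotide (15 nM final), react 5 min; add donor/acceptor beads (10 ug/ml final), 10 min; read AlphaScreen. Tdp1 at 1 nM final.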
VP16 counter – Gal4-VP16 reporter inhibition counter-screen | Potency, µM (top dose mostly 53.6 µM), inactives show at the highest dose activity, negative = inhibition, usual class: inhibitors | 310,000 tested, 3.5% active | AID 2546 | Drosophila S2 Gal4-VP16 UAS-luciferase, luminescence, 20 h;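 also: Gal4-VP16 expression switched on by copper sulfate through the metallothionein promoter; nearly all actives have a fitted effect of over 50% in size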
* marks the source's active call; other numbers are inactive results; ? = inconclusive; nt = not tested or not shown; ! = not active in a repeat; [ ] = dose if it differs, or a comment. Sampled rows, rich in hits. Any-hit rate of the full collection: about 19%. Calls follow the shape of the dose curve; as a rule, active = well fitted curve in the direction sought with a large enough effect; inconclusive = small, poorly fitted or top-dose-only effect, or another doubt; inactive = no such curve, though single readings can be large; an effect the other way counts as inactive or inconclusive. % is scaled to controls: 0 for no effect and ±100 for the full control effect; potency is read from the fitted curve at half-maximal effect.

SMILES | DT40 TDP1 CPT | TDP1 cell noCPT | RORgamma inh | TDP1 inh | VP16 counter
COc1ccc(C(=O)N2CCN(Cc3cc(OC)ccc3OC)CC2)cc1 | -1% | 1% | -28% | 5% | -6%
Cc1ccc(CNC(=O)c2ccc(F)c(S(=O)(=O)N3CCOCC3)c2)cc1 | -6% | -5% | nt | 5% | nt
O=C(CSc1ccc2ccccc2n1)N1CCC(c2noc3ccc(F)cc23)CC1 | 16µM* | 12µM* | ? | 0% | -25%
Cc1ccc(CNc2ccc3c(c2)ncn3C(C)C)cc1 | 12µM* | 13µM* | 5µM* | nt | -7%
COC(=O)c1cccc(Nc2nc3ccccc3nc2C)c1 | 18µM* | ? | -27% | 1% | 13µM*
Cc1cc(C(=O)NC2CC(C)(C)Cc3c2cnn3-c2ccc(F)cc2)no1 (centres undefined) | ? | ? | ? | 2% | 25%
CC(=O)c1c(O)c(C)c(O)c2c1OC1=CC(=O)C(C(C)=O)C(=O)[C@@]12C (some centres undefined) | 18µM*! | ? | -2% | -9%[56.1 µM] | 0%
CC(=O)Nc1ccc2nc(SCC(=O)NCCOc3ccccc3)sc2c1 | 15µM* | 15µM* | ? | 2% | 22%
O=C(NC(=S)Nc1ccc(S(=O)(=O)Nc2nccs2)cc1)c1cccc(F)c1 | 18% | -4% | 26% | 3% | -8%
O=C(Nc1ccc(Nc2ccccc2)cc1)c1ccccc1 | ? | 21µM* | nt | nt | nt
CC(C)C(=O)Nc1cccc(NC(=S)NC(=O)c2ccc([N+](=O)[O-])cc2)c1 | -7% | -11% | 11µM* | 4% | ?
COc1ccc(CCNC(=O)C(CCC(N)=O)NS(=O)(=O)c2ccc(Cl)cc2)cc1OC (centres undefined) | -1% | 18% | 10% | nt | -5%
Cc1ccc(SCc2cn3ccccc3n2)cc1 | -8% | ? | 10µM* | nt | ?
Cc1ccc(NC(=O)/C(C#N)=C/c2cc(C)n(-c3ccc(Br)cc3)c2C)cc1C | 4.6µM* | 5.8µM* | nt | 7%[12.3 µM] | nt
O=C(Nc1cccc(C(F)(F)F)c1)C1CCN(S(=O)(=O)c2cccc3nsnc23)CC1 | 23µM* | 23µM* | nt | 9% | nt
COc1ccc2nc(C)c3c(c2c1)OC(C(C)(Cl)Br)C3 (centres undefined) | ? | 18µM* | 5µM* | nt | -23%
Cc1ccnc(SC2CC(=O)N(c3ccc(Br)cc3)C2=O)n1 (centres undefined) | ? | ? | -129% | nt | ?
Cc1ccnc(NS(=O)(=O)c2ccc(NC(=O)C3CCCCC3)cc2)n1 | 2% | -5% | 23% | 4% | -3%
COc1cccc(OCC(O)CN(CCO)Cc2ccccc2)c1 (centres undefined) | -20% | -21% | 9% | -1% | -10%
O=C(C[C@H]1C(=O)N(Cc2cccnc2)C[C@@H]1Cc1ccccc1)Nc1ccc(Br)cc1 | ? | 15µM* | nt | nt | nt
CC(C)C1C(=O)N(Cc2cn(CC3CCCCC3)nn2)CCS(=O)(=O)N1Cc1ccc(-c2ccc(F)cc2)cc1 (centres undefined) | -20% | 9.2µM* | nt | nt | nt
CCOc1ccc(NC(=S)Nc2ccc(F)cc2)cc1 | ? | ? | 13µM* | nt | ?
Cc1ccc(NC(=S)NCc2ccco2)c(C)c1 | ? | ? | 16µM* | nt | ?
COC(=O)c1scc(-c2ccccc2)c1S(=O)(=O)Nc1cccc(C)c1C | ? | 26µM* | nt | 8% | nt
CCNC(=O)C12CCC(C)(C(=O)C1Br)C2(C)C (centres undefined) | -4% | 11% | -14% | 0% | ?
SMILES | DT40 TDP1 CPT | TDP1 cell noCPT | RORgamma inh | TDP1 inh | VP16 counter
CN(C)CCNC(=O)c1onc(CSc2nc3ccccc3[nH]2)c1C(=O)NCCN(C)C | -2% | -15% | -8% | nt | -3%
CC(C)n1cc(C(=O)c2cc(Br)ccc2O)cc(C#N)c1=O | ? | 18µM* | 33% | 6% | -27%
CC(C)(C)c1cc(C(=O)NNc2cc(C(F)(F)F)ccc2Cl)n(Cc2ccccc2)n1 | ? | 21µM* | ? | 1% | 8.9µM*
O=C(NC1=NCCS1)c1sc2ccccc2c1Cl | -2% | ? | ? | 5% | ?
CC(OC(=O)c1ccc([N+](=O)[O-])o1)C(=O)Nc1nc(-c2ccc(F)c(F)c2)cs1 (centres undefined) | 21µM* | 21µM* | nt | -1% | nt
O=C(CCC1N=C2c3ccccc3N=C(SCc3cccc(F)c3)N2C1=O)NCCc1ccccc1 (centres undefined) | 21µM* | ? | nt | 1% | nt
Cc1ccc2c(c1)C(O)(C1COC(C)(C)CC1=O)C(=O)N2C (centres undefined) | 5.2µM* | 3.3µM* | -29% | 2% | -17%
CCOc1ccc(C(=O)Nc2c(C(=O)Nc3ccccc3F)oc3ccccc23)cc1OCC | -29% | -11% | nt | -1% | nt
CC(C)CC1C(=O)N(Cc2cn(CCC3OCCO3)nn2)CCS(=O)(=O)N1Cc1ccc(-c2ccncc2)cc1 (centres undefined) | ? | 23µM* | nt | nt | nt
O=C(NCc1ccccn1)/C(=N/O)c1ccccc1 | 15µM* | 15µM* | 10µM* | -2% | -24%
Cc1ccc(S(=O)(=O)NC2=NCN(Cc3cccnc3)CN2)cc1 | 3% | -6% | -3% | 4% | 4%
Cc1cc(C)cc(OCc2nc3ncc(Br)cc3[nH]2)c1 | 2.3µM* | 2.3µM* | nt | nt | nt
Cc1cccc(Nc2nc(NCC3CCCO3)nc(N)c2[N+](=O)[O-])c1 (centres undefined) | ? | ? | -42% | 3% | -13%
CS(=O)(=O)Nc1ccccc1C(=O)NCCSc1ccc(Cl)cc1 | ? | ? | 331% | nt | 10%
c1ccc(-c2ncc(CSc3nncn3-c3ccccc3)s2)cc1 | ? | 18µM* | -33% | 5% | 16%
Cc1cccn2c(=O)c3cc(C(=O)NCCN4CCOCC4)n(Cc4ccccc4)c3nc12 | nt | nt | 0%[10 µM] | 1% | 0%
O=C(Nc1ccc(C(=O)O)cc1)/C(=C\c1ccc2c(c1)OCO2)NC(=O)c1ccco1 | 0% | -3% | -12% | nt | -6%
O=C(CCN1CCCCCC1)Nc1ccc2c(c1)OCCO2 | 5% | -9% | -1% | -2% | 13%
CCCCOc1ccc(C(=O)Nc2ccc3c(c2)OCO3)cc1 | 7% | -8% | 25% | 5% | -10%
Clc1ccccc1-c1nn2c(Cn3cnc4ccccc43)nnc2s1 | ? | ? | -39% | 4% | 0%

Screening results deposited in PubChem BioAssay by National Center for Advancing Translational Sciences (NCATS).
